Where “and” joins values, the source holds several entries; their conditions need not be identical. Identical values can stand only once. Inconclusive results are not listed. Calls of active or inactive are those of the source. Unless noted, calls follow the shape of the dose curve; as a rule, active = well fitted curve in the direction sought with a large enough effect in the repeat runs; inconclusive = weak or mixed curves; inactive = no such curve, though single readings can be large; an effect the other way counts as inactive or inconclusive.
Legend:
[1] = qHTS assay to identify small molecule agonists of the hypoxia (HIF-1) signaling pathway - cell viability counter screen (AID 1224844; calls by dose curve; also: nearly all actives have a fitted effect of over 50% in size)
Method in brief: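 HRE-bla ME-180 cells, 2,000/well in 0.5% dialyzed FBS medium, treated 17 h at 37C with compounds. Viability read in the same wells as the bla reporter, by CellTiter-Glo luminescence after 30 min at room temperature.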

[2] = qHTS assay to identify small molecule agonists of H2AX (AID 1224845; active = well fitted activation curve with a large enough effect in the signal ratio in the repeat runs, not every such curve was filed as active; the % refers to the signal ratio)
Method in brief: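 Wild-type CHO-K1 cells, plated overnight, exposed 3hr at 37C to 15 concentrations (0.76% DMSO final). Lysed, then HTRF anti-pH2AX (S139) cryptate and anti-H2AX-d2 antibodies, 24 hr room temperature; 665/620 nm emission read.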

[3] = qHTS assay to identify small molecule agonists of the hypoxia (HIF-1) signaling pathway (AID 1224846; active = well fitted activation curve with a large enough effect in the signal ratio in the repeat runs, not every such curve was filed as active; the % refers to the signal ratio)
Method in brief: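 HRE-bla ME-180 beta-lactamase reporter cells in medium with 0.5% dialyzed FBS, pre-incubated 5 h then exposed to compounds 17 h at 37C, 5% CO2; reporter induction read with CCF4-AM FRET substrate.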

[4] = qHTS assay to identify small molecule agonists of H2AX - cell viability counter screen (AID 1224847; calls by dose curve; also: top concentration of the series differs between compounds; nearly all actives have a fitted effect of over 30% in size)
Method in brief: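 Compounds tested at 15 concentrations were incubated 3 hr at 37C with wild-type CHO-K1 cells; cellular ATP-based luminescence (CellTiter-Glo) indicated viability.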

[5] = qHTS assay to identify small molecule antagonists of the estrogen related receptor (ERR) signaling pathway from Tox21 library (AID 1224848); also: nearly all actives have a fitted effect of over 50% in size; also: potency is read from the fitted curve at half-maximal effect
Method in brief: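 ERR reporter cell line (from NTP) seeded 2,000 cells/well, rested 6 h at 37 C/5% CO2, then pin-dosed with compounds in DMSO. After 18 h at 37 C, ONE-Glo added; luminescence read after 30 min at room temperature.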

[6] = qHTS assay to identify small molecule agonists of the estrogen related receptor (ERR) signaling pathway from Tox21 library (AID 1224849; calls by dose curve; also: nearly all actives have a fitted effect of over 15% in size); conditions: ERR reporter cell line, ONE-Glo luciferase, 18 h
Method in brief: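 ERR reporter cells (NTP line) pre-incubated 6 hours at 37 C, then exposed to compounds for 18 hours at 37 C. ONE-Glo luciferase luminescence was read after 30 minutes at room temperature.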

[7] = qHTS RealTime-Glo MT Cell Viability Assay in HepG2 cells - 24 hour (AID 1224867); also: nearly all actives have a fitted effect of over 50% in size
Method in brief: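 Luminescence read-out: viable HepG2 cells reduce a prosubstrate to a NanoLuc substrate, giving a signal proportional to live cell number. Reads taken at 0, 8, 16, 24, 32 and 40 h of compound exposure at 37 C.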

[8] = qHTS RealTime-Glo MT Cell Viability Assay in HEK293 cells - 32 hour (AID 1224868); also: nearly all actives have a fitted effect of over 50% in size; also: potency is read from the fitted curve at half-maximal effect; as to activity change, negative = cytotoxic: top concentration of the series differs between compounds
Method in brief: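 Nonlytic real-time viability readout: viable cells convert prosubstrate to NanoLuc substrate, giving luminescence proportional to live cell number. HEK293, 600 cells/well, compound added after 5 h, continuous culture at 37 C.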

[9] = A CellTox Green Cytotoxicity Assay to monitor cytotoxicity in HEK293 cells - 0 hour (AID 1224869); also: nearly all actives have a fitted effect of over 50% in size
Method in brief: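 HEK293 cells, 600/well, were preincubated 5 hours and then exposed to compounds at 37 C for up to 40 hours. A cell-impermeant cyanine dye staining dead-cell DNA was read by fluorescence at 0, 8, 16, 24, 32 and 40 h time points.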

[10] = qHTS RealTime-Glo MT Cell Viability Assay in HepG2 cells - 40 hour (AID 1224870); also: nearly all actives have a fitted effect of over 50% in size
Method in brief: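 HepG2 cells (600/well) mixed with RealTime-Glo MT reagent, settled 5 h at 37 C/5% CO2 before compound addition. Nonlytic NanoLuc luminescence from viable-cell prosubstrate reduction read repeatedly during 40 h treatment at 37 C.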
% is scaled to controls: 0 for no effect and ±100 for the full control effect.

CCOC(=O)C(C)C(C)=O (stereo not given)
inactive: Potency [1] | Potency [2] | Potency [3] | Potency [4] | Potency [5] | activity change, positive = activation ([6]; at 92.4 µM (top of the series)) 5% | Potency [7] | Potency [8] | Potency [9] | Potency [10]

Cc1cccc(O)c1C
inactive: Potency [1] | Potency [2] | Potency [3] | Potency [4] | Potency [5] | activity change, positive = activation ([6]; at 92.4 µM (top of the series)) 0.54% and 10.2% | Potency [7] | Potency [8] | Potency [9] | Potency [10]

CCC(C)(Oc1ccc(C2(c3ccc(OC(C)(CC)C(=O)O)cc3)CCCCC2)cc1)C(=O)O (stereo not given)
inactive: Potency [1] | Potency [2] | Potency [3] | Potency [4] | Potency [5] | activity change, positive = activation ([6]; at 42.5 µM (top of the series)) 9.22% | Potency [7] | Potency [8] | Potency [9] | Potency [10]

CC[C@]1(O)C[C@@H]2CN(CCc3c([nH]c4ccccc34)[C@@](C(=O)OC)(c3cc4c(cc3OC)N(C)[C@H]3[C@@](O)(C(=O)OC)[C@H](OC(C)=O)[C@]5(CC)C=CCN6CC[C@]43[C@@H]65)C2)C1
active: Potency [5] 26.6 µM | Potency [8] 16.9 nM and 4.8 nM
inactive: Potency [1] | Potency [2] | Potency [3] | Potency [4] | activity change, positive = activation ([6]; at 42.5 µM (top of the series)) -22% and -33.9% | Potency [9] | Potency [10]

NC(=Nc1ccccc1)Nc1ccccc1
inactive: Potency [1] | Potency [2] | Potency [3] | Potency [4] | Potency [5] | Potency [7] | Potency [10]

CCCCC/C=C/CC1CC(=O)OC1=O (stereo not given)
inactive: Potency [1] | Potency [2] | Potency [3] | Potency [4] | Potency [5] | activity change, positive = activation ([6]; at 92.4 µM (top of the series)) 5.46% | Potency [7] | Potency [8] | Potency [9] | Potency [10]

OCC(CO)N[C@H]1C[C@](O)(CO)[C@@H](O)[C@H](O)[C@H]1O
inactive: Potency [1] | Potency [2] | Potency [3] | Potency [4] | Potency [5] | activity change, positive = activation ([6]; at 42.5 µM (top of the series)) 2.44% | Potency [7] | Potency [8] | Potency [9] | Potency [10]

C#CC(C)(CC)OC(=O)c1ccccc1C(=O)O (stereo not given)
inactive: Potency [1] | Potency [2] | Potency [3] | Potency [4] | Potency [5] | activity change, positive = activation ([6]; at 42.5 µM (top of the series)) 0.513% | Potency [7] | Potency [8] | Potency [10]

Cc1occc(=O)c1OC(=O)C(C)C
inactive: Potency [1] | Potency [2] | Potency [3] | Potency [4] | Potency [5] | activity change, positive = activation ([6]; at 92.4 µM (top of the series)) 1.53% | Potency [7] | Potency [8] | Potency [10]

CN1C(=O)c2ccc([N+](=O)[O-])cc2C1=O
inactive: Potency [1] | Potency [2] | Potency [3] | Potency [4] | Potency [5] | activity change, positive = activation ([6]; at 92.4 µM (top of the series)) 7.36% | Potency [7] | Potency [8] | Potency [10]

CC(C)(C)NCC(O)COc1ccccc1OCC1CCCO1 (stereo not given)
inactive: Potency [1] | Potency [2] | Potency [3] | Potency [4] | Potency [5] | activity change, positive = activation ([6]; at 42.5 µM (top of the series)) 4.72% | Potency [7] | Potency [8] | Potency [9] | Potency [10]

O=C(O)CCc1ccccc1
inactive: Potency [1] | Potency [2] | Potency [3] | Potency [4] | Potency [5] | activity change, positive = activation ([6]; at 92.4 µM (top of the series)) 0.886% | Potency [7] | Potency [8] | Potency [9] | Potency [10]

CCCCCCCCCCCCCCCCCl
inactive: activity change, negative = cytotoxicity [1] 8.74% [at 15.8 µM] | activation (H2AX phosphorylation) [2] 1.73% [at 31.6 µM] | activation [3] 0.196% [at 15.8 µM] | activity change, negative = cytotoxicity [4] 2.02% [at 31.6 µM] | activity, negative = inhibition [5] 15.7% [at 19 µM] | activity change, positive = activation ([6]; at 19 µM (top of the series)) 7.84% | activity change, negative = cytotoxicity [7] 5.56% [at 15.8 µM] | activity change, negative = cytotoxic [8] -2.48% [at 15.8 µM] | activity change, negative = cytotoxic [10] 12.5% [at 15.8 µM]

COC(c1ccccc1)(c1ccccc1)[C@H](Oc1nc(C)cc(C)n1)C(=O)O
inactive: Potency [1] | Potency [2] | Potency [3] | Potency [4] | Potency [5] | activity change, positive = activation ([6]; at 42.5 µM (top of the series)) 0.278% | Potency [7] | Potency [8] | Potency [9] | Potency [10]

CCN(CC)C(=O)Nc1ccc(OCC(O)CNC(C)(C)C)c(C(C)=O)c1 (stereo not given)
inactive: Potency [1] | Potency [2] | Potency [3] | Potency [4] | Potency [5] | activity change, positive = activation ([6]; at 42.5 µM (top of the series)) -6.6% | Potency [7] | Potency [8] | Potency [10]

CC(C)CCOCc1ccccc1
inactive: Potency [1] | Potency [2] | Potency [3] | Potency [4] | Potency [5] | activity change, positive = activation ([6]; at 92.4 µM (top of the series)) 4.72% | Potency [7] | Potency [8] | Potency [9] | Potency [10]

CC1COC(=O)O1 (stereo not given)
inactive: Potency [1] | Potency [2] | Potency [3] | Potency [4] | Potency [5] | activity change, positive = activation ([6]; at 92.4 µM (top of the series)) 4.88% and 5.46% | Potency [7] | Potency [8] | Potency [9] | Potency [10]

CCC(=O)/C=C/C1C(C)=CCCC1(C)C (stereo not given)
inactive: Potency [1] | Potency [2] | Potency [3] | Potency [4] | Potency [7] | Potency [8] | Potency [9] | Potency [10]

CCN1CCCC1CNC(=O)c1cc(S(=O)(=O)CC)c(N)cc1OC (stereo not given)
inactive: Potency [1] | Potency [2] | Potency [3] | Potency [5] | activity change, positive = activation ([6]; at 42.5 µM (top of the series)) 2.19% | Potency [7] | Potency [8] | Potency [9] | Potency [10]

CC(=O)OCCOCCOCCOC(C)=O
inactive: Potency [1] | Potency [2] | Potency [3] | Potency [7] | Potency [8] | Potency [9] | Potency [10]

CC(=O)CC(=O)Nc1ccc2[nH]c(=O)[nH]c2c1
inactive: Potency [1] | Potency [2] | Potency [3] | Potency [5] | activity change, positive = activation ([6]; at 92.4 µM (top of the series)) 4.73% | Potency [7] | Potency [8] | Potency [10]

CCC[C@H](N[C@@H](C)C(=O)N1[C@H](C(=O)O)C[C@@H]2CCCC[C@@H]21)C(=O)OCC
inactive: Potency [1] | Potency [2] | Potency [3] | Potency [4] | Potency [7] | Potency [8] | Potency [10]

— PubChem BioAssay (Tox21)
